# Reference: PubChem BioAssay AID624296 (National Center for Advancing Translational Sciences (NCATS), 2012)
# The campaign covered roughly 350,000 compounds. About 9,900 (2.8%) were called active. A call without a number means that no potency is given here. Inconclusive results (about 15%) are left out. The sample as a whole holds a higher share of actives than the screen did. Unmarked numbers belong to inactive results. Calls follow the shape of the dose curve; as a rule, active = well fitted activation curve with a large enough effect; inconclusive = small, poorly fitted or top-dose-only effect; inactive = no such curve, though single readings can be large or run the other way.
# Test: A quantitative high throughput screen for small molecules that induce DNA re-replication in MCF 10a normal breast cells. Also: nearly all actives have a fitted effect of over 50% in size.
# Conditions: MCF 10A DNA re-replication, Hoechst nuclear intensity, 48 h; series mostly up to 46.1 µM
# Potency is read from the fitted curve at half-maximal effect.
SMILES,Potency,"activity, positive = re-replication"
O=C(NCc1ccccc1)C1=C[C@H](C2CC2)C[C@H](OCc2ccc(CO)cc2)O1,inactive,
COc1ccccc1C1CCN(c2ccc([N+](=O)[O-])cn2)CC1,inactive,
O=C(Cn1cnc2c(OCc3ccccc3)ncnc21)NCc1nc2ccccc2[nH]1,inactive,
O=c1[nH]nc(SCCS(=O)(=O)c2ccc(F)cc2)n1-c1ccccc1C(F)(F)F,18.4 µM (active),
Cc1cccc(NC(=O)C2CCCN2S(=O)(=O)c2ccc(F)cc2)c1C (stereo not given),inactive,
CCCCN(CCCC)CC(O)Cn1c2ccccc2c(=O)c2ccccc21 (stereo not given),18.4 µM (active),
CCOC(=O)C(NC(=O)CC(C)C)(Nc1sc2c(c1C(N)=O)CCCC2)C(F)(F)F (stereo not given),inactive,
CCCc1nc2oc3c(OCC)ncnc3c2c2c1COC(C)(C)C2,inactive,
C=CC[C@@H](CC(=O)N[C@@H](CO)Cc1ccccc1)C(=O)NCCOC(=O)[C@@H](CC=C)CC(=O)OC(C)(C)C,inactive,
OCCN1CCN(CCO)C1=S,inactive,
COc1ccc(-c2sc3ccc(OC)cc3c2C#Cc2ccccn2)cc1,18.4 µM (active),
O=C(COC(=O)c1cc(S(=O)(=O)N2CCOCC2)ccc1F)NC1CC1,inactive,
COc1ccc(CNc2nnnn2C)cc1,inactive,
CCN1CCN(CCNC(=O)c2ccc(/C=C3/Sc4ccccc4N(Cc4cccc(C)c4)C3=O)cc2)CC1,6.51 µM (active),
O=C(CSC(=S)N1CCOCC1)c1cc(Br)cc(Br)c1O,inactive,
CC(C)(C)OC(=O)C[C@@H]1C/C=C\C[C@@H](CC(=O)N[C@@H](CO)Cc2ccccc2)C(=O)N2CCC[C@H]2COC1=O,inactive,
CCc1cccc(NC(=O)COC(=O)c2cc(=O)c3ccccc3o2)c1,inactive,
CCCc1ccc(-c2c(C)sc(NC(=O)c3ccnn3C)c2C#N)cc1,16.4 µM (active),
CCOC(=O)C1CCN(CC(=O)Nc2ccc(OC)c(S(=O)(=O)N3CCCCC3)c2)CC1,inactive,
O=C(/C=C/c1ccc([N+](=O)[O-])o1)NNC(=O)c1ccc(F)cc1,9.2 µM (active),
CC1CN(Cc2ccco2)C(=S)N(c2ccccc2)C1=O (stereo not given),inactive,
NC(=S)N/N=C/c1ccc([N+](=O)[O-])cc1,inactive,

SMILES,Potency,"activity, positive = re-replication"
CC1(C)N=C(N)NC(Nc2ccc(Cl)cc2)=N1,inactive,
O=c1oc2cc(O)ccc2cc1-c1ccc(F)cc1,14.6 µM (active),
Cc1ccc(NC(=O)COC(=O)C2CC2)cc1S(=O)(=O)N1CCOCC1,inactive,
CSc1ncccc1C(=O)Nc1cccc(S(=O)(=O)N2CCOCC2)c1,inactive,
CCOC(=O)N1CCN(C(=O)c2ccccc2N(Cc2ccccc2)S(=O)(=O)c2ccc(OC)cc2)CC1,13 µM (active),
O=C(Nc1cccc(Br)c1)C1CC(=O)N(C2CCCC2)C1 (stereo not given),inactive,
Cc1cc(C)cc(OCc2nnc(SCC(=O)Nc3ccccc3)o2)c1,,-182% [at 0.0737 µM]
COc1cc(NS(=O)(=O)c2ccc(NC(=S)NC(=O)c3ccccc3)cc2)nc(OC)n1,inactive,
COCCN1C(=O)N[C@@H](c2ccccc2)C(C(=O)OC)=C1C,inactive,
CCCCNc1nc2c(c(=O)n(C)c(=O)n2C)n1Cc1cccc(OC)c1,inactive,
Cn1c(=O)c2c(nc(Br)n2CCSc2nc3ccccc3o2)n(C)c1=O,inactive,
CCOC(=O)C1CCN(C(=O)CN2C(=O)NC(C)(c3ccc4cc(OC)ccc4c3)C2=O)CC1 (stereo not given),inactive,
C#CCOCCOCCOCCNc1nc(N2CCN(C(=O)[C@H](CO)n3cc([C@@H](N)C(C)C)nn3)CC2)nc(N2CCN(C(=O)[C@H](CCC(=O)O)n3cc([C@@H](N)[C@H](C)CC)nn3)CC2)n1,inactive,
COc1cc(Cl)ccc1OCc1cc(C(=O)N2CC[C@@H]3CCCC[C@H]3C2)no1,16.4 µM (active),
OCC[C@H]1C[C@@H](O)[C@H](O)[C@@]2(OCCc3ccccc32)O1,inactive,
CSc1ccc(S(=O)(=O)NCC(=O)OCC(=O)NC2(C#N)CCCCC2)cc1[N+](=O)[O-],inactive,
CC(=O)OCC1(O)CC23CCC4c5ccoc5CCC4(C)C2CCC1C3 (stereo not given),inactive,
Cn1c(N)c(C(=O)COC(=O)c2cccc(S(=O)(=O)N3CCOCC3)c2)c(=O)n(C)c1=O,inactive,
O=C(CC(=O)c1cccnc1)c1ccccc1,inactive,
CCC(C)NC(=O)c1ccc(NC(=O)CC2SC(N3CCCCC3)=NC2=O)cc1 (stereo not given),inactive,
CN(C(=O)Cn1nnc(-c2ccc(F)cc2)n1)C1CCS(=O)(=O)C1 (stereo not given),inactive,
O=C(COC(=O)c1n[nH]c2ccccc12)Nc1ccccc1Br,inactive,

SMILES,Potency,"activity, positive = re-replication"
COc1ccc(S(=O)(=O)N2CCCCCC2)cc1NC(=O)Cc1ccc(OC)c(OC)c1,inactive,
OCC1(CO)CC2(C1)CC(CO)(CO)C2,inactive,
Cc1ccc2nc(N3C(=O)C(O)=C(C(=O)c4ccco4)C3c3cccc(O)c3)sc2c1 (stereo not given),23.1 µM (active),
O=C(CSc1ncn[nH]1)Nc1ccc(Br)cc1Br,inactive,
O=C(COC(=O)Cn1[nH]c(=O)c2ccccc2c1=O)Nc1ncc(Cl)cc1Cl,inactive,
O=C(c1cc2cc(Br)cc(Br)c2oc1=O)N1CCOCC1,inactive,
COc1cc(NS(=O)(=O)c2ccc(N=Cc3c(C)[nH]n(-c4ccccc4)c3=O)cc2)nc(OC)n1,inactive,
O=C1COc2ccc(C(=O)COC(=O)CCOc3ccccc3)cc2N1,inactive,
Cc1ccc(S(=O)(=O)N2CCCCC2)cc1NC(=O)[C@@H]1CCCN1C(=O)c1cccs1,inactive,
CCN(C[C@H]1N[C@@](CC)(C(=O)OC)[C@H]2C(=O)N(Cc3ccccc3)C(=O)[C@@H]12)S(=O)(=O)c1ccc(C(F)(F)F)cc1,inactive,
COC(=O)c1ccc(CNC(=O)Cn2cc(C)c(=O)[nH]c2=O)cc1,inactive,
CC(Oc1ccc2c(-c3ccccc3)cc(=O)oc2c1)C(=O)NC(Cc1c[nH]c2ccccc12)C(=O)O (stereo not given),inactive,
C=CC(=O)OCCOCCOCCOCCOC(=O)C=C,5.8 µM (active),
Cc1nnc(OCC(=O)NCCC2=CCCCC2)c2ccccc12,20.6 µM (active),
CCOC(=O)c1ccccc1NC(=O)CSc1nc2ccccc2c(=O)[nH]1,18.4 µM (active),
COc1ccc(OC)c(C(=O)c2ccc(Cl)cc2)c1,inactive,
Cc1ccccc1-c1nc(C#N)c(NCc2ccco2)o1,inactive,
CC1CCCN(CC(=O)Nc2cc(Cl)ccc2Oc2ccccc2)C1 (stereo not given),18.4 µM (active),
O=C1CC(c2ccccc2)C(c2ccccc2)=NN1 (stereo not given),inactive,
CN[C@H](C(=O)NC[C@H]1O[C@@H](n2cnc3c(N)ncnc32)[C@H](O)[C@@H]1O)[C@@H](C)OCc1ccccc1,inactive,
CCC(CO)Oc1cc(NC(=O)c2ccc(Cl)cc2)c2ncn(C(C)C)c2c1 (stereo not given),inactive,
